What all share (experiment): NCI-60 one-dose screen, 48 h (100 = growth as untreated, 0 = no growth, -100 = all killed)
Conditions in all cases: 10 µM unless noted

Assay [1] relates to T-47D breast.
Assay [2] deals with BT-549 breast.
The subject of assay [3] is MDA-MB-435 melanoma.
Assay [4] relates to SW-620 colon.
Assay [5] concerns MCF7 breast.
Assay [6] deals with HCT-116 colon.
For assay [7], the system named is HCC-2998 colon.
Assay [8] relates to KM12 colon.

This is part of a sample that, as a whole, favours compounds with a hit. Of some 83,000 tested, about 20% had one in any assay.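 The endpoint reported here, percent growth, reads 100 for growth as untreated, 0 for no net growth and -100 for all cells dead.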 Unmarked numbers belong to inactive results. Activity calls are given as the source filed them. How the source made its calls: active means growth percent below 10; inactive means the rest.

For `N#C/C(=C\c1cn(Cc2ccccc2)c2ccccc12)C(=O)Nc1ncc(Cc2ccccc2Cl)s1`, the growth in assay [1] was -29.3% (active); in assay [2], 52.8%; in assay [3], -15.1% (active); in assay [4], 2.61% (active); in assay [5], 23.8%; in assay [6], 0.288% (active). Further, the growth is 58.4% in assay [7] and 26.4% in assay [8].

`Cc1cccc(-c2nc(Nc3ccc4ncsc4c3)c3ccccc3n2)n1`: the growth was 34.6% in assay [1]; 87.9% in assay [2]; 60.4% in assay [3]; 79.8% in assay [4]; 9.7% (active) in assay [5]; 77.4% in assay [6]. For the same compound, the growth in assay [7] is 116%; in assay [8], 63.1%.

Take `COc1ccc(/C=C/C(=O)c2cc(OC)c(OC)c(OC)c2)cc1OCC(=O)Nc1nc2ccc(OC(F)(F)F)cc2s1`: the growth in assay [1] is 24.3%; in assay [2], 25.7%; in assay [3], -51.3% (active); in assay [4], 6.16% (active); in assay [5], 4.06% (active); in assay [6], -75.5% (active). Moreover, the growth in assay [7] was 90.6%; in assay [8], -14.3% (active).

Turning to `CCc1ccc(CCC(=O)Nc2ncc(Cc3cc(Cl)ccc3Cl)s2)o1`, the growth in assay [1] was 44%; in assay [2], 36.4%; in assay [3], -42.6% (active); in assay [4], 24.1%; in assay [5] it was 14%; in assay [6], 17.5%. Moreover, the growth in assay [7] is 19.7%; in assay [8] it was 20.3%.

With `O=C1Nc2ccccc2/C1=C/c1cccn1C(=O)c1ccc(Cl)s1`, the growth in assay [1] was -31.3% (active); in assay [2] it was 65%; in assay [3], 89.8%; in assay [4], 56.4%; in assay [5], 12.3%; in assay [6], 34.6%. The growth in assay [7] is 54.4%; in assay [8] it was 4.36% (active).

With `NC1(CO)COC(c2ccccc2)OC1` (stereo not drawn), the growth was 103% in assay [1]; 124% in assay [2]; 117% in assay [3]; 111% in assay [4]; 111% in assay [5]; 115% in assay [6]. Moreover, the growth in assay [7] is 126%; in assay [8] it was 107%.

In the case of `CC(C)(C)n1cc(-c2ccnc(NCCCNS(=O)(=O)c3ccc(C(F)(F)F)cc3)c2)c(-c2cccc(F)c2)n1`, the growth in assay [1] is 64.5%; in assay [2] it was 84%; in assay [3] it was 93.7%; in assay [4], 90%; in assay [5] it was 66.2%; in assay [6], 54.4%. Further, the growth was 106% in assay [7] and 65.7% in assay [8].

Regarding `N#Cc1cccc(C2C3=C(COC3=O)N(CCO)c3cc4c(cc32)CCC4)c1` (stereo not drawn), the growth is 68.9% in assay [1]; 33.5% in assay [2]; -32.7% (active) in assay [3]; 21.2% in assay [4]; 23.2% in assay [5]; 8.71% (active) in assay [6]. Also, the growth in assay [7] was 12.7%; in assay [8], 11%.

Consider `O=C(CCSc1nnc2n(Cc3ccccc3)c(=O)c3c4c(sc3n12)CCCC4)N1CCN(c2ccccc2)CC1`, for which the growth was 101% in assay [1]; 99.5% in assay [2]; 91.2% in assay [3]; 101% in assay [4]; 98.4% in assay [5]; 100% in assay [6]. Besides, the figures for the growth in assay [7] and in assay [8] were 96.5% and 92.9%, respectively.

With `CC1(C)NCCC[C@]2(C)[C@H]3CC[C@H]4[C@H]5[C@H](C(=O)/C=C/c6cccnc6)CCC[C@]5(CO)CC[C@@]4(C)[C@]3(C)CC[C@@H]12`, the growth in assay [1] is 81.3%; in assay [2], 88.2%; in assay [3], 70.8%; in assay [4], 7.51% (active); in assay [5], 22.1%; in assay [6], 37.2%. Moreover, the growth in assay [7] is 19.7%; in assay [8] it was 39.8%.

Take `CC1(C)CC[C@]2(C(=O)N[C@H](CO)Cc3ccccc3)CC[C@]3(C)C(=CC[C@@H]4[C@@]5(C)CCCNC(C)(C)[C@@H]5CC[C@]43C)[C@@H]2C1`: the growth in assay [1] is 69.8%; in assay [2] it was 89.9%; in assay [3], 73.4%; in assay [4], 79.8%; in assay [5] it was 83.9%; in assay [6], 44.4%. In addition, the growth in assay [7] is 56%; in assay [8], 96%.

For `CSC(SC)=C(C#N)c1nc2ccccc2s1`, the growth in assay [1] was 33.2%; in assay [2], 13.1%; in assay [3], 76.5%; in assay [4], 81.5%; in assay [5] it was 47.3%; in assay [6] it was 14.2%. Moreover, the growth in assay [7] is 82.2%; in assay [8], 58.3%.

Regarding `CCN1C(=O)N(CC)C2Nn3c(s/c(=C\c4ccccc4Br)c3=O)=NC21` (stereo not drawn), the growth in assay [1] is 62.1%; in assay [2], 19%; in assay [3] it was -62.1% (active); in assay [4], 17.4%; in assay [5], 16.7%; in assay [6], 11.2%. Besides, the growth in assay [7] was 24.4%; in assay [8], 7.48% (active).

`COC(=O)C(Cc1ccccc1)NC(=O)c1ccc(NC(=O)c2[nH]c(C)c(Cl)c2Cl)c(OC(C)C)c1` (stereo not drawn): the growth in assay [1] is 36.5%; in assay [2], 82.1%; in assay [3], 100%; in assay [4], 42.4%; in assay [5] it was 32.8%; in assay [6] it was 0.768% (active). Further, the growth in assay [7] is 80.1%; in assay [8], 39.8%.

For `CN1CCN(Cc2ccc(NC(=O)c3cncc(C#Cc4cnc(N)c5ncccc45)c3)cc2C(F)(F)F)CC1`, the growth is 35.9% in assay [1]; 34.1% in assay [2]; -64.7% (active) in assay [3]; -16.9% (active) in assay [4]; -74.2% (active) in assay [5]; -63.8% (active) in assay [6]. The growth is 16.3% in assay [7] and 5.04% (active) in assay [8].

On to `CCOC(=O)C1=C(C)/C(=C\c2[nH]c(C)c(C(=O)OCC)c2C)N=C1C`, for which the growth in assay [1] was 66.8%; in assay [2] it was 98.1%; in assay [3], 80.6%; in assay [4], 2.24% (active); in assay [5], 88.2%; in assay [6], 74.5%. For the same compound, the growth in assay [7] is 109%; in assay [8], 81.9%.

`CC(=O)c1ccc(Nc2nccc(-c3ccc4ccccc4c3)n2)cc1`: the growth in assay [1] was 88.1%; in assay [2], 101%; in assay [3], 69.1%; in assay [4] it was 98.6%; in assay [5], 75.8%; in assay [6] it was 104%. In addition, the growth in assay [7] was 104%; in assay [8], 81.8%.

For `Oc1c(CN2CCC(N3CCCCC3)CC2)cc(Cc2cc(CN3CCC(N4CCCCC4)CC3)c(O)c3ncccc23)c2cccnc12`, the growth is 7.31% (active) in assay [1]; 27% in assay [2]; -13.1% (active) in assay [3]; 29.1% in assay [4]; 6.62% (active) in assay [5]; 13% in assay [6]. Moreover, the growth in assay [7] was 32.9%; in assay [8], 21.7%.

Consider `O=C(/C=C/C12c3ccccc3C(c3ccccc31)C1C(=O)NC(=O)C12)c1ccc(Br)cc1` (stereo not drawn), for which the growth was 36.8% in assay [1]; 46.1% in assay [2]; 18.5% in assay [3]; 15.3% in assay [4]; 10.1% in assay [5]; 26.6% in assay [6]. Further, the growth is 95.3% in assay [7] and 55.5% in assay [8].

For `CCN1C(=O)N(CC)C2C1N=C(SCc1ccc(Cl)cc1)N2/N=C/C=C/c1ccccc1OC` (stereo not drawn), the growth was 41.6% in assay [1]; 106% in assay [2]; -16.9% (active) in assay [3]; 74.8% in assay [4]; 13.5% in assay [5]; 37% in assay [6]. Also, the growth in assay [7] was 85.9%; in assay [8], 64.6%.

As for `CNCc1cccc2c1OCCOCCOCCNS(=O)(=O)c1ccc(cc1)-c1cnc(N)c(n1)C(=O)N2`, the growth is 70.4% in assay [1]; 28.3% in assay [2]; 35.1% in assay [3]; 15.5% in assay [4]; 11.8% in assay [5]; 7.19% (active) in assay [6]. Besides, the results for the growth in assay [7] and in assay [8] were 21.7% and 20.2%, respectively.

`CS(=O)(=O)Nc1cc(-c2ccc3ncc(C#N)c(Nc4ccc(F)c(Cl)c4)c3c2)cnc1Cl`: the growth in assay [1] is -13.3% (active); in assay [2], -14.5% (active); in assay [3], 2.34% (active); in assay [4] it was 5.69% (active); in assay [5], 4.03% (active); in assay [6] it was 4% (active). Moreover, the results for the growth in assay [7] and in assay [8] were 6.92% (active) and 8.82% (active), respectively.

Regarding `CSc1nn2c(-c3ccc4ccccc4c3)ccnc2c1C#N`, the growth was 18.8% in assay [1]; 44% in assay [2]; -63.6% (active) in assay [3]; 9.09% (active) in assay [4]; 10% (active) in assay [5]; -38.1% (active) in assay [6]. The growth is 52.2% in assay [7] and 5.75% (active) in assay [8].

Take `Cc1ccc2c(-c3nnc(N)s3)cc(=O)oc2c1C`: the growth is 72.9% in assay [1]; 101% in assay [2]; 96.1% in assay [3]; 97.8% in assay [4]; 93.4% in assay [5]; 95.6% in assay [6]. Besides, the growth in assay [7] was 113%; in assay [8], 105%.

`C#COc1cccc(Nc2ncnc3cc(NC(=O)[C@@H](C)Cl)ccc23)c1`: the growth in assay [1] is -1.06% [6.25 µM] (active); in assay [2] it was 22.2% [6.25 µM]; in assay [3], -58.4% [6.25 µM] (active); in assay [4] it was 20.4% [6.25 µM]; in assay [5], 11.6% [6.25 µM]; in assay [6], 9.6% [6.25 µM] (active). The growth in assay [7] was 15.2% [6.25 µM]; in assay [8], 14.8% [6.25 µM].

As to `Cc1c2ccncc2c(C)c2c1c1cc(CO)ccc1n2C`, the growth in assay [1] is -17.1% (active); in assay [2], 10.7%; in assay [3] it was 6.7% (active); in assay [4], 1.67% (active); in assay [5], 4.26% (active); in assay [6], -22.5% (active). In addition, the growth is 15.5% in assay [7] and 9.22% (active) in assay [8].

As to `CCCCCCCCCCCCCOC(=O)c1c(C)[nH]c(/C=C2\N=C(c3ccc[nH]3)C=C2OC)c1C`, the growth was 27.2% in assay [1]; 51.5% in assay [2]; 19.2% in assay [3]; 3.08% (active) in assay [4]; 12.2% in assay [5]; 11.3% in assay [6]. Also, the growth in assay [7] was 22.8%; in assay [8], 12.7%.

As to `CC1=CC(c2ccco2)=C2C(N)=NNC2N1` (stereo not drawn), the growth in assay [1] was 85.1%; in assay [2], 100%; in assay [3] it was 101%; in assay [4] it was 102%; in assay [5], 91%; in assay [6], 100%. Further, the growth was 99.2% in assay [7] and 105% in assay [8].

Consider `CC1C=CC(OC(=O)C(C)(O)CCC(O)(C(=O)OC2CC(O)C(C(C)C)CC2(C)O)C(C)C)(C(C)C)CC1` (stereo not drawn), for which the growth in assay [1] was -47.1% [4.63 µM] (active); in assay [2] it was -81% [4.63 µM] (active); in assay [3], -92% [4.63 µM] (active); in assay [4], -67.8% [4.63 µM] (active); in assay [5] it was -67.6% [4.63 µM] (active); in assay [6] it was -40% [4.63 µM] (active). The growth in assay [7] was -72.8% [4.63 µM] (active); in assay [8], -77.4% [4.63 µM] (active).

Consider `O=C(NNc1cnccn1)c1nc2cc(F)ccc2n2cccc12`, for which the growth is 20% in assay [1]; 32% in assay [2]; 24.5% in assay [3]; 19.6% in assay [4]; 5.93% (active) in assay [5]; 5.5% (active) in assay [6]. For the same compound, the growth in assay [7] is 35.7%; in assay [8], 18.5%.

Take `CCS/C(Nc1ccccc1)=C(\C#N)C(=O)Nc1ccc(OC)cc1`: the growth is 25.4% in assay [1]; 40.5% in assay [2]; -47.9% (active) in assay [3]; 18% in assay [4]; 19% in assay [5]; 14.3% in assay [6]. In addition, the growth in assay [7] was 55.2%; in assay [8], 31%.

For the origin of these results see PubChem BioAssay (NCI).
